Structures are written as SMILES. Hit rate of the full screen: of about 320,000 compounds, about 22,000 (6.9%) were called active. A call without a number means that no potency is given here. Another 27% or so got no clear call; they are omitted. The call rests on the fitted dose curve; in most records, active means well fitted inhibition curve with a large enough effect; inconclusive means small, poorly fitted or top-dose-only effect, or another doubt; inactive means no such curve, though single readings can be large or run the other way. For the sample, actives were picked, then their nearest neighbours and some compounds at random.
Potency means the concentration at half of the fitted maximal effect.

This test in a line: Primary qHTS for delayed death inhibitors of the malarial parasite plastid, 96 hour incubation. Conditions: P. falciparum luciferase reporter growth; series mostly up to 28.7 µM. Put shortly: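 Two parasite generations (96 h, 37 C, 5% CO2) of compound exposure in infected erythrocytes (0.05% parasitemia, 2% hematocrit). Luciferase-reporter P. falciparum; decreased luminescence indicates inhibited growth, aimed at apicoplast-acting delayed death.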
For orientation: Quantitative high-throughput screening tests each substance at several concentrations.
Regarding `C/C(=N\NC(=O)c1cccc([N+](=O)[O-])c1)c1cccnc1`, the Potency result is “inactive”. For the molecule `CCc1ccc(NC(=O)N[C@H](C(=O)O)C(C)CC)cc1` (stereo partly specified), the Potency entry is “inactive”. The same measure for `O=C(Nc1ccccc1N1CCCCC1)c1ccc2nccnc2c1`: “inactive”; for `Cc1nnc(NC(=O)c2ccc3nccnc3c2)s1`: “inactive”. To `Cc1ccc(C)c(NC(=O)c2ccc3nccnc3c2)c1` belongs 8.28 µM (active); to `CC(C)OCCCNC(=O)CN1C(=O)/C(=C/c2ccccc2F)Oc2ccccc21`, “inactive”; to `Cc1ccc(C)c(OCCC(=O)OCC(=O)NC(=O)NCc2ccccc2)c1`, “inactive”. The same measure for `COc1ccc(/C(C)=N/N2CCOCC2)c(O)c1`: “inactive”; for `COc1cccc(NC(=O)c2ccc(Cn3cc([N+](=O)[O-])cn3)o2)c1`: “inactive”.

As to `COc1cccc(NC(=O)c2nn(C34CC5CC(CC(C5)C3)C4)cc2[N+](=O)[O-])c1`, the Potency is 8.28 µM (active). For the molecule `Cn1cc([N+](=O)[O-])c(C(=O)Nc2ccc3c(c2)OCCO3)n1`, the Potency entry was “inactive”. Regarding `CC(C)OCC(O)CN1CCN(C(c2ccccc2)c2ccccc2)CC1` (stereo unspecified), the Potency entry is “inactive”. For `COc1ccc(C(C)(C)C)cc1NC(=O)CCN1C(=O)C2CCCCC2C1=O` (stereo unspecified), the Potency entry is “inactive”. The same measure for `COc1cc(OC)c(C(=O)OCC(=O)N2CC(=O)Nc3ccccc32)cc1OC`: “inactive”.

For the molecule `COc1ccccc1C(=O)Nc1ccc(OCC(=O)N2CCCCC2)cc1`, the Potency entry was “inactive”.

Take `Cc1ccc(-c2cc(=O)c3ccc(F)cc3[nH]2)cc1`: the Potency is 2.94 µM (active). As to `COc1cc(C(C)=O)ccc1OC(=O)CN1C(=O)c2ccccc2C1=O`, the Potency entry was “inactive”. Consider `CCc1nc2cccnc2n1-c1ccc(C(=O)O)cc1`, for which the Potency entry is “inactive”. As for `CCCCCCC(=O)Nc1nc(C)c(-c2csc(Nc3cc(Cl)ccc3OC)n2)s1`, the Potency is 2.62 µM (active). For `CC(=O)Nc1ccc(NC(=O)CSc2nnc(C3CC3)n2-c2ccccc2)cc1`, the Potency result was “inactive”.

On to `Cn1c(=O)oc2cc(S(=O)(=O)NCCC(=O)NCc3ccccc3Cl)ccc21`, for which the Potency was 10.4 µM (active).

Take `O=C(NCc1cccs1)c1ccc(Br)o1`: the Potency entry is “inactive”. To `CCN1CCN(C(=O)N(Cc2ccc(Cl)cc2)S(=O)(=O)c2ccc(C)cc2)CC1` belongs “inactive”; to `CCCOc1ccc2c3c(c(=O)oc2c1OCCC)CCC3`, 6.57 µM (active); to `CCOC(=O)c1csc(NC(=O)Nc2cccc(OC)c2)n1`, “inactive”. Take `O=C(COC(=O)Cc1ccccc1F)NNC(=O)c1ccc(Cl)cc1`: the Potency result is “inactive”.

Consider `Cc1noc(C)c1C(=O)OCC(=O)N1CCN(S(=O)(=O)c2ccc3ccccc3c2)CC1`, for which the Potency result was “inactive”. With `O=C(COC(=O)CNC(=O)C1CCCCC1)Nc1cccc(F)c1`, the Potency result was “inactive”.

Take `CCc1nnc(NC(=O)CSCc2cc(=O)n3cc(C)sc3n2)s1`: the Potency result was “inactive”.

On to `COc1ccccc1CN1CCN(C(c2ccccc2)c2ccccc2)CC1`, for which the Potency is 8.28 µM (active). The same measure for `CC(NC(=O)Nc1cccc([N+](=O)[O-])c1)c1ccc2c(c1)OCO2` (stereo unspecified): 2.08 µM (active); for `COCCN1C(=O)N(c2ccc(Cl)cc2)C(=O)C1CC(=O)Nc1cc(OC)cc(OC)c1` (stereo unspecified): “inactive”.

As for `Cc1ccc(-c2csc(NC(=O)C3=COCCO3)n2)cc1C`, the Potency is 6.57 µM (active). The same measure for `COc1cccc(N(C(=O)c2snc(C(N)=O)c2N)C(C(=O)NCC2CCCO2)c2c[nH]c3ccccc23)c1` (stereo unspecified): “inactive”; for `O=C1CC(N2CCN(C(c3ccccc3)c3ccccc3)CC2)C(=O)N1` (stereo unspecified): “inactive”; for `COC(=O)Cc1ccc(OCC(=O)NC2CCCC2)cc1`: “inactive”. The same measure for `COC(=O)c1cc(CNC(=O)CC(C)c2ccccc2)ccc1OC` (stereo unspecified): “inactive”; for `O=C(COc1ccc2c(c1)CCC2)N1CCN(c2ccc(F)cc2)CC1`: “inactive”.

For the molecule `COc1ccc(CNC(=O)C2CCN(C(=O)c3ccccc3)CC2)cc1`, the Potency result was “inactive”.

In the case of `COc1ccc(C(=O)NC2CC2)cc1OC1CCN(Cc2ccc(SC)cc2)CC1`, the Potency entry was “inactive”.

Take `Clc1cc(NC2CCCCC2)ncn1`: the Potency entry was “inactive”. To `COc1ccc(Cl)cc1-n1c(C)cc(C(=O)OCC(=O)N2CC(=O)Nc3ccccc32)c1C` belongs 4.15 µM (active). The same measure for `CN(C)CCCNC(=S)N1CCN(c2nc(-c3ccccc3)cs2)CC1`: “inactive”; for `CC(C)(C)NC(=O)NC(=O)CN1CCC(Cc2ccccc2)CC1`: “inactive”; for `CC(C)c1nnc(NC(=O)COC(=O)/C=C/c2ccc([N+](=O)[O-])cc2)s1`: “inactive”. The same measure for `CCCCc1cc(=O)oc2c(C)c(OCC(=O)N3CCC(C(N)=O)CC3)ccc12`: “inactive”; for `CS(=O)(=O)c1ccc(Cl)c(NC(=O)COC(=O)c2ncc(Cl)c(Cl)c2Cl)c1`: “inactive”.

`CN(Cc1c(F)cccc1Cl)S(=O)(=O)c1cccs1`: the Potency result was “inactive”.

Take `CC1CCN(c2ccc([N+](=O)[O-])c(SCCO)c2)CC1`: the Potency entry was “inactive”.

For the molecule `Cc1noc(C)c1CCC(=O)O`, the Potency result is “inactive”.

On to `Cc1csc2nc(O)c(C(=O)NCCN3CCOCC3)c(=O)n12`, for which the Potency entry is “inactive”. On to `c1ccc(-c2nnc(N3CCOCC3)c3ccccc23)cc1`, for which the Potency result was “inactive”. Take `COc1ccccc1C(=O)NNC(=O)c1ccc(NC(=O)c2ccccc2)cc1`: the Potency result was “inactive”. The same measure for `CC1CCCC(C)N1C(=O)CSc1nnnn1C1CCCC1` (stereo unspecified): “inactive”; for `CCOC(=O)c1c(N=CN(C)C)c(C#N)c2n1CCCC2`: “inactive”; for `Cc1nc(SCC(=O)N2CCc3ccccc3C2)c2c(C)c(C)sc2n1`: “inactive”. On to `N#Cc1ccccc1-n1c(N)c(C(=O)N2CCCC2)sc1=S`, for which the Potency is 3.7 µM (active). Turning to `CN(C(=O)CSc1nnc(C2CC2)n1C)C1CCCc2ccccc21` (stereo unspecified), the Potency result is “inactive”.

With `Cc1ccc(C(=O)N2CC(=O)Nc3ccc(F)cc3C2c2ccc(F)cc2)cc1` (stereo unspecified), the Potency is 1.47 µM (active). To `CC(NC(=O)CCCC1CCCCC1)c1ccc(S(N)(=O)=O)cc1` (stereo unspecified) belongs “inactive”; to `CCCc1cc(=O)oc2c(C)c(O)c(CN3CCCCC3)cc12`, 2.08 µM (active).

For `COc1cccc(NC(=O)c2ccccc2N(Cc2ccccc2)S(C)(=O)=O)c1`, the Potency result was “inactive”. The same measure for `COc1ccc2[nH]c(C(=O)N3CCN(C)CC3)c(C)c2c1`: “inactive”. To `COc1ccc(-c2c(NC(=O)c3ccco3)oc3ccc(Cl)cc3c2=O)cc1` belongs “inactive”. Take `Cc1cc(NC(=O)CSC2=NS(=O)(=O)c3cc(Cl)ccc3N2)no1`: the Potency result is “inactive”. The same measure for `CN=C1S/C(=C\c2ccc(Sc3ccc(Cl)cc3)o2)C(=O)N1C`: “inactive”.
